The values that follow come from PubChem BioAssay AID1672 (Johns Hopkins Ion Channel Center, 2009).

About 2,600 (0.84%) of roughly 310,000 compounds were called active. Many of the other results were omitted from the sample, so actives are more common in it than they were. Values without a mark were called inactive.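 Rule for the calls: active = fluorescence ratio B-score at or below minus 3 SD of library scores, with starting-brightness B-score within 2 SD (cut at about -4.2 in these data); inactive = the rest.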

In the assay the target is Inward rectifier potassium channel 2 (Mus musculus) (UniProt P35561). Put plainly: inhibitors of mouse Kir2.1 inward-rectifier potassium channel (AID 1672).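 Note: channel flux triggered by added potassium and thallium sulfate stimulus; B-score of peak minus minimum fluorescence over baseline after thallium stimulus; more negative B-score means stronger Kir2.1 block with less thallium influx.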 As to conditions: HEK293-Kir2.1, FluxOR thallium flux fluorescence; at 10 µM; hits give low values.
Inward rectifier potassium channel 2 (Mus musculus), sequence (P35561 whole entry, looked up): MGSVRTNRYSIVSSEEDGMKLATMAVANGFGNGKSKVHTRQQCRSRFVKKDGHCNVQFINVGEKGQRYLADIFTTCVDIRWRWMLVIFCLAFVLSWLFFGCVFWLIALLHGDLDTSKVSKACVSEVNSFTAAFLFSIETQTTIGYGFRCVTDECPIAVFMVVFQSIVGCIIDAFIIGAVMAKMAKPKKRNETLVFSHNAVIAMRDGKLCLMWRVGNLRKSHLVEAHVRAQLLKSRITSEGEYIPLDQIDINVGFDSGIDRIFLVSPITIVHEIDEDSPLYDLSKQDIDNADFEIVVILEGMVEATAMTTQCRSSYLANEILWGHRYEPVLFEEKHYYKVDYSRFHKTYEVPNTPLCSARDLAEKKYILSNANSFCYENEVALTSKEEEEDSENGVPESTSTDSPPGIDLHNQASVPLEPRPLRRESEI
As for `CC(=O)N(C1=C(Cl)C(=O)c2ccccc2C1=O)c1ccc(C(=O)O)cc1`, the B-score is -11 (active).

For the compound `Cc1cc(C)c(-c2csc(NC(=O)CCCc3nc4ccccc4c(=O)[nH]3)n2)c(C)c1`, the B-score is 0.9.

As for `CCOc1ccccc1-c1nc(CN2CCC(C(=O)N3CCOCC3)CC2)c(C)o1`, the B-score was 0.57.

As for `C=CCc1cc(S(=O)(=O)c2ccc(O)c(CC=C)c2)ccc1O`, the B-score is -6.7 (active).

Take `CC12CCC(=O)N1C(C(=O)Nc1ccc(F)c(F)c1F)CS2` (centres undefined): the B-score was 1.46.

Consider `Cc1c(Cl)cccc1NC(=S)NCc1ccc2c(c1)OCO2`, for which the B-score is -1.74.

`CC(Oc1ccc(F)cc1)C(=O)Nc1ccccc1C(=O)NC1CC1` (centres undefined): the B-score is -5.66 (active).

With `CCCCN1C(N)=NC[C@@H]1CC1CCCCC1`, the B-score is -1.04.

For `COc1ccc(CC(=O)NC(C)CCc2ccccc2)cc1` (centres undefined), the B-score is -1.96.

For `CC(=O)N1C(C)c2ccccc2C(C)(C)CC12CCCCC2` (centres undefined), the B-score is -6.43 (active).

As for `Cc1ccn2c(=O)c(NC(=O)c3cccc4ccccc34)c(C)nc2c1`, the B-score was -0.25.

Turning to `Clc1ccc(-c2cc(C3CCNCC3)[nH]n2)c(Cl)c1`, the B-score was -12.6 (active).

Regarding `COc1ccccc1NS(=O)(=O)c1ccc(C)c(C(=O)NCC(c2ccco2)N(C)C)c1` (centres undefined), the B-score is -0.98.

In the case of `COc1ccc(N2CCC(CNC(=S)Nc3c(C)cccc3C)C2)cc1` (centres undefined), the B-score is -6.34 (active).

Regarding `COc1ccc(C(C#N)(CC(=O)O)c2cnccn2)cc1OC` (centres undefined), the B-score was -2.49.

In the case of `COc1cc(NC(=O)c2cccnc2SC)cc(OC)c1`, the B-score is -1.22.

Consider `C=CCOc1ccc(/C=C/C(=O)OC(C)C(=O)Nc2ccc(NC(C)=O)cc2)cc1` (centres undefined), for which the B-score was 1.98.

`COc1cc(CNCc2ccc(OC)c3ccccc23)cc(OC)c1OC`: the B-score is -6.99 (active).

For `CC(O)C(NS(=O)(=O)c1ccc(Cl)cc1)C(=O)OCc1cc([N+](=O)[O-])cc2c1OCOC2` (centres undefined), the B-score was -0.06.

As to `O=C(Cc1ccccc1)NCc1ccc(F)cc1`, the B-score is 0.8.

Take `COc1ccc(NC(=O)C(=O)NCC(c2ccco2)N2CCc3ccccc3C2)cc1` (centres undefined): the B-score was 1.13.

For the compound `O=C(Nc1ccc2nc3n(c(=O)c2c1)CCCC3)c1ccc(Cl)nc1`, the B-score is -0.4.

`CCCCCN(C(=O)CCC(=O)OCCOc1ccc(OC)cc1)c1c(N)n(CCCC)c(=O)[nH]c1=O`: the B-score is 0.11.

`CCOc1ccc(NS(=O)(=O)c2ccc(C(=O)NCC(c3ccccc3OC)N3CCCC3)cc2)cc1` (centres undefined): the B-score is -0.36.

Take `CCn1cc(CCC(=O)NCc2ccc(F)cc2)c2ccccc21`: the B-score is -6.18 (active).

With `CCCCn1c(N)c(N(CCOC)C(=O)c2sc3ccccc3c2Cl)c(=O)[nH]c1=O`, the B-score is -0.1.

Regarding `Cc1cc(C)cc(NC(=O)COc2coc(CN3CCN(c4ccccc4)CC3)cc2=O)c1`, the B-score was 0.

For the compound `COc1c(C=O)c(CCN(C)C(=O)c2ccc(F)cc2)cc2c1OCO2`, the B-score is -4.35 (active).

As to `O=C(NC1C2CC3CC(C2)CC1C3)c1ccc(N2CCNCC2)c([N+](=O)[O-])c1` (centres undefined), the B-score was 0.7.

Consider `CCC(C)NC(=O)c1ccc(N2CCC3(CC2)OCCO3)c([N+](=O)[O-])c1` (centres undefined), for which the B-score is 0.4.

In the case of `Cc1cc(C)c(S(=O)(=O)c2ccc(F)cc2C)c(=O)[nH]1`, the B-score is 0.31.

Take `CN1CCN(CCCCOc2cccc3ccccc23)CC1`: the B-score is -1.84.

As to `COc1ccccc1C(=O)Nc1ccccc1C(=O)Nc1ccccc1`, the B-score is 1.53.

Turning to `CCOC(=O)N1CCN(C(=O)COc2ccc3oc4c(c3c2)CCCC4)CC1`, the B-score is 0.58.

With `Cc1[nH][nH]c(=O)c1C(c1ccc2c(c1)OCO2)c1c(C)[nH][nH]c1=O`, the B-score is -0.12.

As to `COc1ccc(Nc2nnc(C)c3ccccc23)cc1`, the B-score was -0.1.

On to `COc1cccc(OCCCN2CCCCCC2)c1`, for which the B-score was 0.91.

As for `CC1(C)Oc2ccc3ccc(=O)oc3c2/C(=C/NCCO)C1=O`, the B-score is -0.79.

For `O=C(c1ccc(NS(=O)(=O)c2ccc3[nH]c(=O)[nH]c3c2)cc1)N1CCCCC1`, the B-score was -0.24.

Turning to `O=C(Nc1ccc(N2CCCCC2)cc1)c1cc(S(=O)(=O)N2CCOCC2)ccc1F`, the B-score is 0.53.

For the compound `CCCCCOc1ccc(CSC2=NCCN2)cc1[N+](=O)[O-]`, the B-score is -0.86.

As for `COc1ccc(NS(=O)(=O)c2ccc(C)c(C(=O)N(C)Cc3ccc(OC)cc3OC)c2)cc1`, the B-score is 0.75.

With `CCCCCCCCCCCCN1[C@@H](CC(C)=O)c2cc(F)cc(F)c2S1(=O)=O`, the B-score was 1.64.

In the case of `CC(C)(C)Oc1ccccc1Nc1nc(NCCO)nc(N2CCCC2)n1`, the B-score was 0.89.

Turning to `Nc1ccccc1Sc1ccc(C(F)(F)F)cc1[N+](=O)[O-]`, the B-score is -2.03.

Turning to `CCNC(=S)Nc1cccc(Cl)c1C`, the B-score is 0.45.

Regarding `CN(C)S(=O)(=O)c1cccc(-c2nn(-c3ccccc3)cc2/C=C2\SC(=S)N(CC(=O)O)C2=O)c1`, the B-score is 0.81.

As to `COCCCNC(=S)N(Cc1ccccc1)Cc1ccc(F)cc1`, the B-score is -4.64 (active).

For `CC(C)c1ccc(N2CCN(C(=O)c3ccccc3NC(=O)/C=C(\C(=O)O)c3ccccc3)CC2)cc1`, the B-score is -8.79 (active).

Regarding `COc1ccc(CCNC(=S)N2CCN(S(=O)(=O)c3ccc(F)cc3)CC2)cc1`, the B-score was 0.06.

In the case of `O=C(COC(=O)c1ccc(F)cc1)Nc1nc2ccc([N+](=O)[O-])cc2s1`, the B-score is -0.31.

For the compound `COc1ccc(NC(=O)c2cc(-c3ccc(C)cc3)on2)cc1`, the B-score is 0.92.

On to `COc1ccc(OCC(O)CN(C)C(=O)C(C)Oc2ccccc2)cc1` (centres undefined), for which the B-score was -0.09.

Regarding `COc1cc(C(=O)N(C)Cc2cccc(OC)c2OC)ccc1OCC(=O)Nc1cccc(C(F)(F)F)c1`, the B-score is 1.36.

As for `COc1ccc(/C=N/NC(=O)c2cc(-c3cccc(C)c3)nc3ccccc23)cc1O`, the B-score is -0.5.

For `COC(=O)[C@@]12CCCN1[C@H](c1ccc(-c3ccc(F)cc3)c(OC)c1)[C@H]1C(=O)N(C)C(=O)[C@H]12`, the B-score is -0.2.

With `O=S(=O)(NCCCc1ccccc1)c1ccc(Br)cc1`, the B-score was -0.26.

As for `CC1CC(=S)Nc2ccccc2N1Cc1ccccc1` (centres undefined), the B-score was -4.8 (active).

With `CC(CCc1ccc(O)cc1)NCc1ccc(Cl)cc1Cl` (centres undefined), the B-score was -1.22.
